Data on one compound can be found in PubChem BioAssay AID651998 (The Scripps Research Institute Molecular Screening Center, 2013).

Each structure is given as a SMILES string.

The test system of the experiment is LYPLA1. As to the kind of experiment: LYPLA1 enzyme kinetics with inhibitors – biochemical, substrate-based fluorescence, Ki, Km, late-stage follow-up (AID 651998). The settings on record: recombinant LYPLA1, resorufin acetate hydrolysis fluorescence, Ki from Cheng-Prusoff.

Turning to `O=C(CN1CCN(C(=O)c2ccco2)CC1)Nc1cc(C(F)(F)F)ccc1Cl`, the Ki stood at 0.3 µM.

A word on the Ki: it is the equilibrium dissociation constant of an inhibitor or competing ligand from its target.
